# Assay outcomes from PubChem BioAssay.
# Sampled rows, rich in hits. Any-hit rate of the full collection: about 7.3%.
# HCV inhibitor = HCV inhibition | Huh7.5.1 HCVcc-Cre infection, luciferase reporter, 44 h | Potency, µM (doses to about 41.8 µM), for inactives: at the highest dose activity change, negative = inhibition, most hits filed as inhibitors | AID 651820 | 3.4% of 340,000 active; note: potency is the fitted concentration of half-maximal effect
#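 Whole-lifecycle infectious HCVcc-Cre system; cells 1,000/well, compound then virus (~0.5 moi) added 4 h after plating, 44 h culture. Luciferase read 15 sec following 15 min substrate incubation, room temp.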
# AmpC inh detg = blocks E. coli AmpC beta-lactamase in detergent assay | 0.041% of 370,000 active | AmpC hydrolysis of nitrocefin, absorbance 480 nm, 0.01% Triton | AID 485294 | Potency, µM (titrated, usually from 114 µM), for inactives: top-dose activity change, negative = inhibition, hits mostly inhibitors | P00811;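 note: potency is the fitted concentration of half-maximal effect; 0% = no-compound wells and -100% = no-enzyme wells; nearly all actives have a fitted effect of over 25% in size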
# Target sequence (P00811 whole entry, looked up): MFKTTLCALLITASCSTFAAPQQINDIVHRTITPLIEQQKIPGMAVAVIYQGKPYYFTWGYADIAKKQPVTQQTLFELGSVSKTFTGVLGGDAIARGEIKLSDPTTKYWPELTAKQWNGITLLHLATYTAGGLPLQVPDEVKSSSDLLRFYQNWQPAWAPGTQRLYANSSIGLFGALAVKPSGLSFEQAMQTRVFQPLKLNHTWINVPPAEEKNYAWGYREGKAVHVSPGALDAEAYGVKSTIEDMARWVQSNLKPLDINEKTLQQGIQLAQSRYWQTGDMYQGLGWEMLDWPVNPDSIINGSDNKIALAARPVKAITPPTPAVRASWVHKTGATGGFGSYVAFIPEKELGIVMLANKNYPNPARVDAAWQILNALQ
#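 AmpC (5.3 nM in the dispensed reagent) in 20 mM phosphate pH 7.0 with 0.01% (detergent screen) or 0.0001% Triton X-100 was preincubated with compounds for 15 min at room temperature. Nitrocefin was then added from an 800 uM solution, and hydrolysis was followed at 480 nm.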
# FMDV inh = blocks foot and mouth disease virus; FMDV antiviral cell-based qHTS; Potency, µM (highest dose often 57.9 µM), for the others: at the highest dose activity change, negative = inhibition, most hits filed as inhibitors; 1.2% of 410,000 active; calls by dose curve; tested in HEK293T cells; note: read-out not given here; potency is the fitted concentration of half-maximal effect; nearly all actives have a fitted effect of over 45% in size
# HCMV antiviral = human cytomegalovirus inhibition; AID 1259415; 4.5% of 410,000 active; activity change, negative = inhibition, % at 57.5 µM; HFF cells, HCMV-luciferase reporter, 72 h; stronger effect = lower value; in the data active = activity change below about -60%; inconclusive = no clear call, values can overlap the other calls; inactive = above about -39%
#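 Cell-based, HFFs, 1000 cells/well, 16 h 37C; cpds in DMSO + HCMV-luc, MOI 1 PFU/cell; 72 h 37C; OneGlo luminescence after 5 min RT; norm. to buffer vs Salinomycin 10uM.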
# AmpC inh no detg = AmpC beta-lactamase inhibition without detergent; AID 485341; Potency, µM (series often up to 57.1 µM), inactives show at the top dose activity change, negative = inhibition, hits mostly inhibitors; 0.52% of 330,000 active; P00811; AmpC nitrocefin hydrolysis, absorbance 480 nm, 0.0001% Triton;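 note: potency is the fitted concentration of half-maximal effect; plate controls were no compound for no effect and no enzyme for full effect; nearly all actives have a fitted effect of over 20% in size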
#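 AmpC (5.3 nM in the dispensed reagent) in 20 mM phosphate pH 7.0 with 0.01% (detergent screen) or 0.0001% Triton X-100 was preincubated with compounds for 15 min at room temperature. Nitrocefin was then added from an 800 uM solution, and hydrolysis was followed at 480 nm.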
# Starred values were filed as active, the others as inactive; ? = inconclusive; · = no result shown; [ ] = remark or other dose. Unless noted, calls come from the whole dose curve; as a rule, active = well fitted curve in the direction sought with a large enough effect; inconclusive = small, poorly fitted or top-dose-only effect, or another doubt; inactive = no such curve, though single readings can be large; an effect the other way counts as inactive or inconclusive. Unless noted, % is set by controls: 0 for no effect and ±100 for the full control effect.
SMILES,HCV inhibitor,AmpC inh detg,FMDV inh,HCMV antiviral,AmpC inh no detg
O=c1c2ccccc2nc(COc2ccccc2)n1/N=C/c1ccc(O)cc1O,?,0%,-15%,-96*,?
CC(C)(C)n1cnc2cc(NCc3ccccc3O)ccc21,-11%,-1%,29%,53,-31%
COc1ccc(CNC(=O)C2CCCN(S(=O)(=O)c3ccc4c(c3)CCCN4C(C)=O)C2)cc1 (stereo not drawn),?,-7%,?,-16,110%
COc1cccc(CN(C)C(=O)CNC(=O)c2cccs2)c1OC,2%[8.37 µM],?,12%,-8,?
Cn1c(=O)c2cc(NC(=O)CCc3ccccc3)ccc2n1Cc1cccc(C(F)(F)F)c1,·,·,-12%,-22,·
CN1c2ccccc2Oc2c(c(=O)n(C)c(=O)n2C)C1c1cccc([N+](=O)[O-])c1 (stereo not drawn),3.5µM*,-1%,-29%,1,37%
O=C(CSCC(=O)Nc1ccccc1)N/N=C/c1c(O)ccc2ccccc12,10µM*,3%,30%,-104*,-41%
COc1ccccc1N(C)S(=O)(=O)c1ccc(C(=O)Nc2ncc(C)s2)cc1,14µM*,6%,?,?,-31%
COc1cnc(-c2ccccn2)nc1N(C)c1ccccc1,10µM*,3%,8%,-98*,0%
CCC(C)C(=O)O[C@@H]1[C@H](OC(C)=O)c2c(ccc3ccc(=O)oc23)OC1(C)C (stereo partly drawn),·,·,·,-33,·
NC(=O)CCCn1c(C(=O)c2ccc(Cl)cc2)c2ccc(C(F)(F)F)cc2[n+]1[O-],20%,-11%,-14%,22,-5%
CCOc1ccc2nc3cc(NCc4ccc(OC)cc4)ccc3c(N)c2c1,?,-10%,?,·,-22%
COc1ccc(NS(=O)(=O)c2cccc(C(=O)NNC(=O)NCCCl)c2)cc1,-1%,?,14%,-65*,-37%
COc1ccc(NC(=O)/C(C#N)=C/c2cc(C)n(-c3ccc(N4CCOCC4)c([N+](=O)[O-])c3)c2C)cc1,?,0%,4µM*,?,-20%
COc1cc2c(C#CCCCO)c(-c3ccsc3)oc(=O)c2cc1OC,3.2µM*,·,-24%,-61*,102%
COCCNc1nc(NC(C)C)nc2ccsc12,·,·,-22%,1,·
O=C(N/N=C/c1c(O)ccc2ccccc12)c1cccnc1,5µM*,-2%,14%,-98*,-17%
N#Cc1ccc(-c2ccc(OCC(=O)NCC(=O)Nc3ccc(F)c(F)c3F)cc2)cc1,4%,?,0%,-60*,-23%
CCC(=O)Nc1ccccc1C(=O)OCc1cc(=O)n2cc(C)sc2n1,·,4%,-22%,10,·
Fc1ccc(-c2cc(C(F)(F)F)nc(-n3cc(Cl)cn3)n2)cc1,?,?,0%,?,-32%
CCOC(=O)c1ccc(Nc2nc(C)cc(C)n2)cc1,-16%,5%,46%,40,-17%
CCOCC(=O)NC1CCc2cc(OC(=O)COCC)c(OC)c(OC)c2-c2ccc(SC)c(=O)cc21 (stereo not drawn),22%,·,-14%,?,·
Cc1cc(-c2ccc(C)c(S(=O)(=O)N3CCN(c4ccc([N+](=O)[O-])cc4)CC3)c2)on1,?,-17%,-24%,-73*,-52%
c1ccc(-c2n[nH]c3c2CCC3)cc1,13µM*,?,0%,-16,-11%
COC(=O)c1ccc(NC(=O)CN(c2cccc(C(F)(F)F)c2)S(C)(=O)=O)cc1,·,2%,?,-3,·
SMILES,HCV inhibitor,AmpC inh detg,FMDV inh,HCMV antiviral,AmpC inh no detg
COc1cccc(NC(=O)Nc2cnccn2)c1,-11%,0%,69%,-69*,-41%
CCC(=NCCc1c[nH]c2ccccc12)c1c(O)n(C)c(=O)n(C)c1=O,4.5µM*,-3%,16µM*,-75*,55%
CCOc1cc(CNc2ccc(N3CCCCC3)cc2)cc(Br)c1OCC(=O)NC(C)(C)C,?,1%,32µM*,-4,58%
CCN(CC)CCCNC(=O)c1oc2ccc(S(=O)(=O)N3CC(C)CC(C)C3)cc2c1C (stereo not drawn),22µM*,?,15%,-98*,101%
Cc1ccc2c(=O)[nH]c(Nc3nc(C)cc(-c4ccccc4)n3)nc2c1,-2%,0%,7%,-29,-21%
O=c1oc2ccc(Br)cc2cc1-c1csc(-c2ccccc2)n1,·,7%,-7%,2,·
O=C(Nc1ccc2c(c1)OCCO2)c1cc(-c2ccccn2)nc2ccc(Br)cc12,-29%,2%,-19%,-94*,-18%
CC(=O)c1ccc(NC(=O)C2CCCN(C(=O)c3ccc(Cl)cc3)C2)cc1 (stereo not drawn),-4%,-16%,-10%,-22,-12%
CCCSc1nnc(N2C(=O)CC(c3ccsc3)C3=C2CCCC3=O)s1 (stereo not drawn),19%,?,-19%,-9,4.5µM*
CN(C(=O)COC(=O)Cn1cnc2ccccc21)C1CCCCC1,7%,·,-25%,-94*,-9%
COc1cc(-c2ccc3sc(-c4ccsc4)c(C#CCO)c3c2)cc(OC)c1OC,3.2µM*,-3%,-27%,-23,30%
Nc1nc(N)c2cc(CNc3ccc(Cl)c(Cl)c3)ccc2n1,·,·,35µM*,-69*,·
CN1C(=O)CSC1=Nc1ccc(F)cc1,25%,-2%,-1%,10,-8%
CCOC(=O)c1c(C)[nH]c(C)c1C(=O)COC(=O)/C=C/c1ccc(OC(F)F)cc1,32µM*,-5%,?,-4,-12%
Cc1ccc2c(=O)cc(C(=O)Nc3nnc(CC(C)C)s3)oc2c1C,·,15%,-23%,9,·
CCN(C(=O)C(C)N1C(=O)/C(=C/c2cccs2)SC1=S)C1CCS(=O)(=O)C1 (stereo not drawn),-14%,0%,-19%,-63*,89%
C[C@H](CO)N1C[C@H](C)[C@@H](CN(C)C(=O)Nc2ccc3c(c2)OCO3)Oc2ccc(NC(=O)CCN3CCOCC3)cc2C1=O,15%,·,-18%,-11,56%
COc1cc(C2C(C#N)=C(C)NC3=C2C(=O)CC(C)(C)C3)cc(OC)c1O (stereo not drawn),-21%,-9%,-8%,-61*,-5%
Cc1cccc2c1[nH]c1nc(N/N=C\c3ccco3)nnc12,22%,-6%,·,14,-12%
O=C1NC(c2ccccc2)Nc2c1sc(=S)n2-c1ccccc1 (stereo not drawn),0%,-5%,?,-104*,-31%
CCOc1ccc(NC(=O)c2cc(C3CC3)nc3c2cnn3C(C)C)cc1OC,10µM*,2%,-13%,-16,142%
Cc1c(C(=O)N2CCCC2)sc2ncnc(NCCCN3CCOCC3)c12,·,·,-5%,·,·
